# B1: ERVK-6, Q7LDI9 (peptide)
# chain: LPQYNNAPPPQAAVQQ
# B2: ERVK-9, P63128 (peptide)
# chain: LNPTAPPSRQGSELHE
# B3: ERVK-21, P62683 (peptide)
# chain: GDTEAWQFPVMLEPMP
# TSG101 1-145, Q99816, sequence (Q99816 1-145): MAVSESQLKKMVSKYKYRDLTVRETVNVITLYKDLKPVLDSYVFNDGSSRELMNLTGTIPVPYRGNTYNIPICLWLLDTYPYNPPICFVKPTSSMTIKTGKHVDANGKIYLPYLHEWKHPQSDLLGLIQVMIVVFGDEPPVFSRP
# YAP1 169-207, P46937, sequence (P46937 169-207): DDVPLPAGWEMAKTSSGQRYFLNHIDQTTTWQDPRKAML
# TLN1 309-401, Q9Y490, sequence (Q9Y490 309-401): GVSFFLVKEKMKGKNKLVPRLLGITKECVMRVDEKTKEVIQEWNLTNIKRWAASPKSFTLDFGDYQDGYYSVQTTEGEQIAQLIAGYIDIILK
binder,measurement,setting,value
B1,selected by phage display,"YAP1 169-207, P46937",confidence 2 (active)
B2,selected by phage display,"TSG101 1-145, Q99816",confidence 2 (active)
B3,selected by phage display,"TLN1 309-401, Q9Y490",confidence 2 (active)
